{"source": "paper PMC4336329", "about": "(PLoS ONE, 2015)", "note": "The whole screen tested about 310,000 compounds, of which about 14,000 (4.5%) showed an effect of 50% or more. Effects have a minus sign here. The sample as a whole holds a higher share of strong results than the screen did.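 Further: peak tail current of the secondary pulse compared with the same well before compound.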", "data": [{"target": "human ether-à-go-go-related gene (hERG) potassium channel (human, UniProt Q12809)", "sequence (Q12809 whole entry, looked up)": "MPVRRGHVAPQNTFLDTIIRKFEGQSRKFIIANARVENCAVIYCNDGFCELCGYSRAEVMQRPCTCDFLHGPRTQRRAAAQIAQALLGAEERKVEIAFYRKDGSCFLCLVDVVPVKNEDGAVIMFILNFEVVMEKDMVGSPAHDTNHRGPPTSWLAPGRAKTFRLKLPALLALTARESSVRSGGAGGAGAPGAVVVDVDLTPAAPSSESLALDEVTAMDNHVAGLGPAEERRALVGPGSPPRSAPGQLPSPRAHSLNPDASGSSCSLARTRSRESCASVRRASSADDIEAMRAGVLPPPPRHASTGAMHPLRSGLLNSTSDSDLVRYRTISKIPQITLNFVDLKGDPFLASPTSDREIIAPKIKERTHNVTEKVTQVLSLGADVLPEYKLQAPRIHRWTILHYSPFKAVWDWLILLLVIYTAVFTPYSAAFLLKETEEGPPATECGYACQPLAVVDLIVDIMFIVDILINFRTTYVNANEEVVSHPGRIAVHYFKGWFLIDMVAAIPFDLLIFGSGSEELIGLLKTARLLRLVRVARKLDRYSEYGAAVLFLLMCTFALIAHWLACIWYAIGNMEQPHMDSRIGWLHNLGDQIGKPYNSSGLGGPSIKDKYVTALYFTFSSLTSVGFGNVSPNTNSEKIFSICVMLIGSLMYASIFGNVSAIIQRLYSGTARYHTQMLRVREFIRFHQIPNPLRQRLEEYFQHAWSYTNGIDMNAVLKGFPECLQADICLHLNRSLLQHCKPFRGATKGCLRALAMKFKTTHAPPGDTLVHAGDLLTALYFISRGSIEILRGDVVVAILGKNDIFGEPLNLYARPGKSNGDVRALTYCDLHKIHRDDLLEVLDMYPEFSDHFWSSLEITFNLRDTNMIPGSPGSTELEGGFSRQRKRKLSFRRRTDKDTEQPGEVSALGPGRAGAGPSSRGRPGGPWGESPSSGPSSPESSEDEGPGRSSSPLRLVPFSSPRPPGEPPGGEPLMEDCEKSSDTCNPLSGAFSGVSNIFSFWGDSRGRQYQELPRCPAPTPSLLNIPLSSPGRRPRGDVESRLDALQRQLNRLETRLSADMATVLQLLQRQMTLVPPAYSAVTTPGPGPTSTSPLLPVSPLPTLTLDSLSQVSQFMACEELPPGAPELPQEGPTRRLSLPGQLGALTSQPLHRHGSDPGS", "assay": "primary screen, population patch clamp on CHO cells stably expressing hERG; higher = less effect of the substance", "units": {"hERG current change (%, negative = inhibition) at 10uM": "%"}, "values": [{"molecule": "c1cncc(CSc2nnc3ccc(-c4ccncc4)nn23)c1", "hERG current change (%, negative = inhibition) at 10uM": -26.7}, {"molecule": "Cc1cc(O)c(-c2ccno2)cc1Cl", "hERG current change (%, negative = inhibition) at 10uM": 13}, {"molecule": "CCNC(=O)COC(=O)c1cc(-c2ccccc2)nn1-c1ccccc1", "hERG current change (%, negative = inhibition) at 10uM": -61.8}, {"molecule": "Oc1ccc(Br)cc1/C=N/n1c(COc2ccccc2)n[nH]c1=S", "hERG current change (%, negative = inhibition) at 10uM": 16.5}, {"molecule": "C/C=C/C(=O)N1c2ccccc2C(C)=CC1(C)C", "hERG current change (%, negative = inhibition) at 10uM": 3.41}, {"molecule": "CCCCc1ccc(NC(=O)CSc2nc(=O)n(CCN(CC)CC)c3c2CCC3)cc1", "hERG current change (%, negative = inhibition) at 10uM": -65.8}, {"molecule": "Cc1ccccc1NC(=O)c1ccc(Cl)c(NC(=O)c2ccncc2)c1", "hERG current change (%, negative = inhibition) at 10uM": -32.1}, {"molecule": "CC1CCCCN1S(=O)(=O)c1ccc(C(=O)Nc2nnc(-c3ccco3)o2)cc1", "note": "(stereo not drawn)", "hERG current change (%, negative = inhibition) at 10uM": -2.35}, {"molecule": "Nc1c(C(=O)NCc2ccccc2)c2nc3ccccc3nc2n1-c1ccc2c(c1)OCO2", "hERG current change (%, negative = inhibition) at 10uM": 5.58}, {"molecule": "COc1ccc(-c2nnc(SCc3nnc(-c4ccc(Cl)cc4)o3)n2-c2ccccc2)cc1", "hERG current change (%, negative = inhibition) at 10uM": -56}, {"molecule": "CCCCCCn1c(SCCC)nc2c1c(=O)[nH]c(=O)n2C", "hERG current change (%, negative = inhibition) at 10uM": -9.85}, {"molecule": "Cc1ccc(NC(=O)CSc2nc(=O)n(CCCN3CCOCC3)c3c2CCCC3)c(C)c1", "hERG current change (%, negative = inhibition) at 10uM": -36.7}, {"molecule": "COCCn1c(SCC(=O)Nc2c(C)n(C)n(-c3ccccc3)c2=O)nc2ccccc2c1=O", "hERG current change (%, negative = inhibition) at 10uM": -19.6}, {"molecule": "Cc1cc(-c2ccccc2)nc2cc(C(=O)NCCCn3ccnc3)nn12", "hERG current change (%, negative = inhibition) at 10uM": -22.2}, {"molecule": "Cc1ccc(C)c(N2CCN(CC(=O)Nc3ccc([N+](=O)[O-])cc3C(=O)Nc3ccccc3F)CC2)c1", "hERG current change (%, negative = inhibition) at 10uM": -18}, {"molecule": "CCOC(=O)c1c(C)n(Cc2ccco2)c2c1cc(O)c1ccccc12", "hERG current change (%, negative = inhibition) at 10uM": 6.11}, {"molecule": "CCc1c(C)c(C#N)c2nc3ccccc3n2c1Nc1c(C)n(C)n(-c2ccccc2)c1=O", "hERG current change (%, negative = inhibition) at 10uM": -5.49}, {"molecule": "CC1CCCCN1CC(O)COCCC12CC3CC(CC(C3)C1)C2.Cl", "note": "(stereo not drawn)", "hERG current change (%, negative = inhibition) at 10uM": -63.6}, {"molecule": "O=C(CCNC(=O)c1ccc(Br)cc1)Nc1cccc(S(=O)(=O)N2CCCCCC2)c1", "hERG current change (%, negative = inhibition) at 10uM": -34.1}, {"molecule": "O=C(Oc1ccccc1)N(c1ccccc1)c1ccccc1", "hERG current change (%, negative = inhibition) at 10uM": 2.8}, {"molecule": "CCC(C)c1ccccc1N1CC(C(=O)Nc2ccc(S(=O)(=O)N3CCOCC3)cc2)CC1=O", "note": "(stereo not drawn)", "hERG current change (%, negative = inhibition) at 10uM": -9.78}, {"molecule": "CCN1CCN(CC(O)COc2ccc3c(c2)CCC3)CC1.Cl", "note": "(stereo not drawn)", "hERG current change (%, negative = inhibition) at 10uM": 5.59}, {"molecule": "CCn1c(NCc2cc(OC)ccc2OC)nc2ccccc21", "hERG current change (%, negative = inhibition) at 10uM": -22.8}, {"molecule": "CCC(=O)Nc1ccc(N2CCN(C(=O)c3ccccc3C)CC2)cc1", "hERG current change (%, negative = inhibition) at 10uM": 0.168}]}]}
